The record followed here is PubChem BioAssay (NCI).

Compounds without any hit were thinned out: in the full panel of roughly 83,000, 20% have a hit.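 Cell lines were cultured in 96-well plates, exposed to a single compound concentration, and assessed for percent growth 48 hours later.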 Active and inactive are the calls of the source. How the source made its calls: active means growth percent below 10; inactive means the rest.

The subject of the assay is HL-60(TB) leukemia. Put plainly: NCI-60 one-dose screen, 48 h (100 = growth as untreated, 0 = no growth, -100 = all killed). The note with it: 10 µM unless noted.
As for `O=C(Nc1ccc(C2=NCCCN2)cc1)c1ccc(C(=O)Nc2ccc(C3=NCCCN3)cc2)nc1`, the growth is 79% (inactive).

On to `C/C(=N\NC(=S)N1CC2CCC(CC2)C1)c1ccccn1`, for which the growth is -22.4% (active).

In the case of `CCOc1nc(-c2ccccc2)cc2c(O)c(C(=O)N/N=C/c3ccc(OC)cc3)[nH]c(=O)c12`, the growth was 65.1% (inactive).

On to `Oc1cccc(-c2nc(-c3n[nH]c(=S)n3-c3ccccc3)cc3c2[nH]c2ccccc23)c1`, for which the growth is 4.29% (active).

`COc1cccc(C(=O)Cn2cc(/C=C(\C#N)S(=O)(=O)c3ccccc3)c3ccccc32)c1`: the growth is 102% (inactive).

As for `COc1cc(/C=C/C(=O)c2cccc(-n3cc(-c4ccccc4)[nH]c3=O)c2)cc(OC)c1OC`, the growth was -5.55% (active).

In the case of `Cc1nn2c(-c3nc4ccc(Cl)cc4[nH]3)c(-c3ccc(F)cc3)nc2s1`, the growth was 117% (inactive).

As for `Cc1ccc(-c2[nH][nH]c(=O)c2-c2nc3ccccc3s2)cc1`, the growth is 101% (inactive).

Turning to `c1coc([C@@H]2C[C@@H]3Cc4ccc5ccccc5c4N2O3)c1`, the growth is 100% (inactive).

On to `CC[C@@H](C(=O)[C@@H](C)[C@@H](O)[C@H](C)[C@@H]1O[C@@H]([C@@H](CC)C(=O)O)CC[C@@H]1C)[C@H]1OC2(C=C[C@@H](O)[C@]3(CC[C@@](C)([C@H]4CC[C@](O)(CC)[C@H](C)O4)O3)O2)[C@H](C)C[C@@H]1C` (some centres not stated), for which the growth is -45.6% (active).

For the molecule `O/N=C1\c2ccccc2-c2ccc(F)cc21`, the growth is 92.3% (inactive).

As to `O=C(O)c1cn(C2CC2)c2cc(N3CCN(Cc4c(O)ccc5ccccc45)CC3)c(F)cc2c1=O`, the growth was 71.6% (inactive).
